According to the GenesisPotency data set:
Out of some 290,000 compounds screened, about 3,000 (1%) were called active. No stated cut-off is given here; in the data, active means inhibition mostly above about 36% (no sharp cut-off); inactive means mostly below about 34%. This excerpt belongs to a sample that is enriched for actives.

molecular target: T1, Nucleotide-binding oligomerization domain-containing protein 1, Homo sapiens (UniProt Q9Y239); assay: NOD1 signaling inhibitors, primary screen, cell-based, luminescence, uHTS (AID 1578)
T1 sequence (whole entry): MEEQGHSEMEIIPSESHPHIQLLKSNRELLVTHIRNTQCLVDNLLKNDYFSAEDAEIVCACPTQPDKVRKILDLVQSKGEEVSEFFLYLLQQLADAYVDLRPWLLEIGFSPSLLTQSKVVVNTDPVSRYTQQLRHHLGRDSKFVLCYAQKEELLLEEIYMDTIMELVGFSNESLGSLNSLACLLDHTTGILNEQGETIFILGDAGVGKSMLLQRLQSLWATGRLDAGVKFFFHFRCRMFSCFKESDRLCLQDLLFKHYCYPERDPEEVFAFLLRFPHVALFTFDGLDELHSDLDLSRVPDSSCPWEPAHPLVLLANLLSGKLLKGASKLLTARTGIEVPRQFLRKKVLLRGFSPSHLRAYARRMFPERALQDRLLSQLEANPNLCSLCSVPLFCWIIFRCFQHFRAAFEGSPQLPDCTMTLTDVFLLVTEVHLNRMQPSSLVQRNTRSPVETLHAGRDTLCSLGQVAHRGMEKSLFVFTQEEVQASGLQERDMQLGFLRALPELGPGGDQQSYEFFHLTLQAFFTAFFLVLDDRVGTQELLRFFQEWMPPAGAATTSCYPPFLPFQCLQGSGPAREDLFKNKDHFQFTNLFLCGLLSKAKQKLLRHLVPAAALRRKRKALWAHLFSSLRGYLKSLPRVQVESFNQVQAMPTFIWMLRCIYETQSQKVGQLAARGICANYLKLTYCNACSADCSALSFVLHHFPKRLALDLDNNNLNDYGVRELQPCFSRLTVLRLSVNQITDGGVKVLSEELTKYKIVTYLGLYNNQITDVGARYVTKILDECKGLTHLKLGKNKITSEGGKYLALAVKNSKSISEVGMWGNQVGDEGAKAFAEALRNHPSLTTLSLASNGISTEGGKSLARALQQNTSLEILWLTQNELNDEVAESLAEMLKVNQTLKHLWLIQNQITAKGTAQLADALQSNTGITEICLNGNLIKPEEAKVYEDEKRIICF

outcome, active:
COc1ccc(C(=O)Nc2nc3ccccc3s2)c(OC)c1
CCOC(=O)/C=C/C(=O)Nc1cccc([N+](=O)[O-])c1
Cc1csc2ncnc(N3CCN(C(=S)Nc4ccc(C(F)(F)F)cc4)CC3)c12
Oc1c(Cl)cc(Cl)c2cccnc12
CCCCOC(=O)c1[nH]c2c(c1C)C(=O)CC(c1cc(OC)c(OC)c(OC)c1)C2 (stereo not drawn)
CC(/C=C1\SC(=O)N(CCCC(=O)O)C1=O)=C\c1ccccc1
NC(=O)c1cc2ccncc2c2ccccc12
Cc1cc(C(=O)CSc2nc3ccccc3c(=O)n2C)c(C)n1CC1CCCO1 (stereo not drawn)
COc1cccc(CN(C)C(=O)CNC(=O)c2ccc(-c3ccccc3)cc2)c1OC
CC(C)N1C(=O)/C(=C/c2nc3ccccc3c(=O)n2-c2ccccc2)c2ccccc21
Br.CCCCCCCCCCn1c2c(c(=N)c3c1CCC3)CCC2
O=C1CSc2ccc(C(=O)Nc3cccc(S(=O)(=O)Nc4ccc(Br)cc4)c3)cc2N1
CCCS(=O)(=O)c1nnnn1-c1cccc(OC)c1
COc1ccc(CCNc2cc(N3CCN(C(=O)c4ccccc4F)CC3)ccc2[N+](=O)[O-])cc1OC
Cc1nn(-c2ccccc2)c(Cl)c1C(=O)N1CCN(c2ncnc3c2cnn3-c2ccccc2)CC1
Cc1cc(C(=O)CSc2nc3ccccc3c(=O)n2C)c(C)n1Cc1ccc2c(c1)OCO2
O=C(Nc1nnc(-c2ccc3c(c2)CCCC3)o1)c1ccc(Cl)cc1Cl
O=c1[nH]c(-c2ccccn2)nc2sc(-c3ccccc3)cc12
Br.CCCCCCCn1c2c(c(=N)c3c1CCC3)CCCC2
O=C(NCC1CCN(Cc2ccc(Cl)cc2)CC1)C1CCCN(c2ncnc3c2nc2n3CCCCC2)C1 (stereo not drawn)
c1csc(C2=Nn3c(nnc3-c3ccncc3)SC2)c1
O=[N+]([O-])c1cc(S(=O)(=O)Nc2cccc(C(F)(F)F)c2)ccc1-n1nnc2ccccc21
COc1ccc(CCNC(=S)N2CCC(Cc3ccccc3)CC2)cc1OC
Cc1ccc(NC(=O)C2=C(c3ccccc3)S(=O)(=O)CCS2(=O)=O)cc1
NS(=O)(=O)c1ccc(Sc2nc3ccccc3s2)c([N+](=O)[O-])c1
CCOc1ccc2c(c1)C(=NNC(=O)c1ccncc1)c1cc(OCC)ccc1-2
Br.CCCCCCCCn1c2c(c(=N)c3ccccc31)CCC2
Cl.O=[N+]([O-])c1ccc2ncnc(N3CCN(Cc4ccc5c(c4)OCO5)CC3)c2c1
Cc1ccc(Cc2c(C)c(C#N)c3[nH]c4ccccc4n3c2=O)cc1
c1ccc(CCc2nn3c(-c4ccncc4)nnc3s2)cc1
Cc1cc(C)cc(OCC(=O)OC/C(O)=C(\C#N)c2nc3ccccc3[nH]2)c1
COc1ccc(C(=O)CN2C(=O)c3ccccc3S2(=O)=O)cc1
CCN(CC)S(=O)(=O)c1ccc2[nH]cc(C(=O)NCCC3=CCCCC3)c(=O)c2c1
O=C(NCc1ccco1)c1nc2c(nnn2Cc2ccccc2Cl)c(=O)[nH]1
CS(=O)(=O)c1ccc(C(=O)OCc2nnc(-c3ccccc3)o2)cc1[N+](=O)[O-]
CC(C)(C)c1cc(NC(=O)CCl)n(-c2ccccc2)n1
Cc1ccc(C)c(N2CCN(C(=O)CCS(=O)(=O)c3ccc4c(c3)NC(=O)C(C)S4)CC2)c1 (stereo not drawn)
Cc1nnc(N2CCCC(C(=O)Nc3cc(F)ccc3F)C2)c2nn(-c3ccccc3)c(C)c12 (stereo not drawn)
Nc1c(Cl)ncnc1N/N=C/c1ccccn1
NC(=O)c1sc2nc3c(c(-c4ccco4)c2c1N)CCCC3
O=C(Nc1ccccc1C(=O)Nc1nnc(C(F)(F)F)s1)c1ccccc1
Cc1ccc(NC(=O)c2ccccc2NS(=O)(=O)c2ccc(Cl)s2)cc1S(=O)(=O)N1CCOCC1
Cn1c2c(c(=O)n(C)c1=O)C(C(F)(F)F)(C(F)(F)F)N=C(c1ccc(Cl)cc1)N2
Cc1cccc(CSc2cccc3cccnc23)c1
O=C(OCn1ncc(Cl)c(Cl)c1=O)c1ccccc1Cl
Cn1c(=O)c(C(=O)CCl)c(N)n(Cc2ccccc2)c1=O
CCOC(=O)c1c(NC(=S)NCCc2ccccc2)sc2c1CC(C(C)C)OC2 (stereo not drawn)
O=c1cc(C(F)(F)F)[nH]c2ccc(C(F)(F)F)cc12
COc1ccc(NC(=O)c2ccc(-c3ccccc3)cc2)cc1NS(=O)(=O)c1ccc(F)cc1
Cc1ccc(S(=O)(=O)c2cc3cc(Br)ccc3oc2=O)cc1
O=C(Nc1ccc(S(=O)(=O)N2CCCCC2)cc1)c1ccc(CN2CCOCC2)cc1
O=C(Nc1nc(-c2ccccc2)cs1)c1ccc2c(=O)n3c(nc2c1)CCCCC3
O=c1cc(C(F)(F)F)nc(SCc2cccc3ccccc23)[nH]1
Cc1ccc2[nH]c3c(N4CCc5ccccc5C4)ncnc3c2c1
COc1ccc(N=C2NC(=O)/C(=C/c3ccc(O)c(OC)c3)S2)cc1
O=C(Cc1ccc(Cl)cc1)c1c[nH]c(C(=O)NCc2cccnc2)c1
CC1CC(C)CN(C(=O)/C=C/c2ccc([N+](=O)[O-])s2)C1 (stereo not drawn)
N#CC1=C(N)N2C(=C(C#N)C1c1cccc(Br)c1)Nc1ccccc12 (stereo not drawn)
O=[N+]([O-])c1cccc(NC(=S)Nc2nc(-c3ccc(Cl)cc3Cl)cs2)c1
CCc1ccc(-c2nc(CSCC(=O)N3CCN(c4ccccn4)CC3)c(C)o2)cc1
Cc1c(C)c2ccc(OCC(=O)Nc3ccccn3)c(C)c2oc1=O
O=S(=O)(c1ccc2c(c1)OCCO2)N1CCN(c2ncnc3sccc23)CC1
C/C(=N\NC(=O)C(C)Oc1ccc([N+](=O)[O-])cc1)c1ccccn1 (stereo not drawn)
NC(=S)N/N=C\c1c(OCc2ccccc2Cl)ccc2ccccc12
Cc1ccccc1Oc1cc(-n2ncc(Cl)c(Cl)c2=O)ncn1
O=C(Nc1cc(S(=O)(=O)Nc2ccccc2Cl)ccc1O)c1cc2c(s1)CCCC2
CCN(CC)S(=O)(=O)c1cccc(NC(=O)Nc2cccc(C(F)(F)F)c2)c1
N=C1S/C(=C\c2ccco2)C(=O)N1c1nccs1
